Screening results deposited in PubChem BioAssay by National Center for Advancing Translational Sciences (NCATS).
SARS PLP yeast = blocks SARS-CoV papain-like protease in a yeast assay; AID 485353; Potency, µM (doses to about 32.9 µM), for the others: top-dose activity, positive = growth rescue, actives largely listed as activators; S. cerevisiae expressing SARS-CoV PLpro, growth rescue; 0.19% of 330,000 active; calls by dose curve; further: potency means the concentration at half of the fitted maximal effect; 0% is about no effect; nearly all actives have a fitted effect of over 55% in size
Pf growth 96h = P. falciparum growth inhibition at 96 hour, primary screen for plastid delayed-death inhibitors | P. falciparum luciferase reporter growth, 96 h | Potency, µM (highest dose often 28.7 µM), without a hit: at the highest dose activity change, negative = inhibition, most hits filed as inhibitors | 6.9% of 320,000 active; further: potency means the concentration at half of the fitted maximal effect; on the % scale 0 is the no-effect control and ±100 the full control effect
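Luminescence readout: decreased luciferase signal marks inhibited growth of reporter-expressing P. falciparum in infected red cells (2% hematocrit, 0.05% parasitemia final), exposed to compound two generations (96 h, 37 C, 5% CO2).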
HCV inh = blocks hepatitis C virus; AID 651820; Potency, µM (doses to about 41.8 µM), without a hit: top-dose activity change, negative = inhibition, hits mostly inhibitors; Huh7.5.1 HCVcc-Cre infection, luciferase reporter, 44 h; 3.4% of 340,000 active; further: potency means the concentration at half of the fitted maximal effect; on the % scale 0 is the no-effect control and ±100 the full control effect
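Antiviral activity was scored by luciferase reporter output from cells infected with HCVcc-Cre (~0.5 moi) in presence of compound, 44 h infection period, cells seeded 1,000/well 4 h prior.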
HCMV antiviral = blocks human cytomegalovirus replication. HFF cells, HCMV-luciferase reporter, 72 h; active compounds read low. activity change, negative = inhibition, % at 57.5 µM. 4.5% of 410,000 active; in the data active means activity change below about -60%; inconclusive means no clear call, values can overlap the other calls; inactive means above about -39%; further: on the % scale 0 is the no-effect control and ±100 the full control effect
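Human foreskin fibroblasts infected with luciferase-reporter HCMV at MOI 1 PFU/cell, compounds at two doses. Luciferase measured 72 h post infection; normalized to buffer-only basal and Salinomycin (10uM) controls.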
Sm TGR block = S. mansoni TGR enzyme inhibition. Q962Y6. purified TGR, DTNB reduction, TNB absorbance 405 nm. Potency, µM (highest dose often 114 µM), inactives show at the highest dose activity change, negative = inhibition, actives largely listed as inhibitors. 3% of 360,000 active; further: potency means the concentration at half of the fitted maximal effect; on the % scale 0 is the no-effect control and ±100 the full control effect; nearly all actives have a fitted effect of over 60% in size
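First, TGR (20 nM dispensed) and NADPH were mixed with compound. Second, a 15 min room-temperature incubation followed. Third, further NADPH and then DTNB were added to start the reaction. Finally, TNB absorbance was monitored kinetically.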
Pf growth 48h = inhibits P. falciparum growth in the first generation, 48 h | Potency, µM (doses to about 28.7 µM), for inactives: at the highest dose activity change, negative = inhibition, hits mostly inhibitors | AID 504832 | 5.9% of 310,000 active | P. falciparum luciferase growth in erythrocytes, 48 h; further: potency means the concentration at half of the fitted maximal effect; on the % scale 0 is the no-effect control and ±100 the full control effect
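Luminescence readout; reporter = integrated firefly luciferase in P. falciparum. RBC culture at 2% hematocrit, 0.1% parasitemia final, 37 C/5% CO2; decreased signal taken as growth inhibition.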
Starred values were filed as active, the others as inactive; u = inconclusive; x = no result shown; ! = not active in a repeat. An excerpt weighted towards active compounds, which were near 15% of everything screened. Unless noted, the call rests on the fitted dose curve; in most records, active means well fitted curve in the direction sought with a large enough effect; inconclusive means small, poorly fitted or top-dose-only effect, or another doubt; inactive means no such curve, though single readings can be large; an effect the other way counts as inactive or inconclusive.

SMILES	SARS PLP yeast	Pf growth 96h	HCV inh	HCMV antiviral	Sm TGR block	Pf growth 48h
CCOc1cc(N2CCOCC2)c(OCC)cc1NC(=O)c1ccccc1C	0.3%	-34.1%	-4.8%	11.2	1.0%	u
CNC[C@@H](C)NC[C@@H](Cc1ccccc1)NCCc1ccccc1	-1.5%	2.94µM*	u	-26.8	0.8%	u
CCOC(=O)C1CCCN(C(=O)c2cn(C)c(=O)c3cc(OC)c(OC)cc23)C1 (centres undefined)	29.8%	6.57µM*	-7.9%	-0.8	-4.5%	-6.8%
Cc1cccc(OCC(O)Cn2c(=N)n(Cc3ccccc3)c3ccccc32)c1 (centres undefined)	-0.8%	5.22µM*	u	-10.0	-4.6%	5.86µM*
CC(=O)c1cc(O)c2ccccc2c1O	-2.9%	u	3.9%	84.9	8.91µM*	u
COc1ccc(NC(=O)CSc2ncc(-c3ccc(F)cc3)n2Cc2ccco2)cc1	-3.3%	11.7µM*	u	2.7	3.3%	14.7µM*
O=C(CCc1ccc(F)c(F)c1)NC1CCCN(Cc2ccc(Cl)cc2)C1 (centres undefined)	-1.6%	9.28µM*	3.8%	-8.1	-17.1%	-22.2%
Fc1ccc(-c2nnc(CSc3nnc4ccccn34)o2)cc1	4.6%	128.9%	7.8%	-0.7	-10.5%	94.9%
O=c1c2ccccc2nc(/C=C\c2ccccc2[N+](=O)[O-])n1-c1ccccc1O	-0.2%	u	-14.4%	0.0	0.7%	6.57µM*
CCCNCC(O)Cn1c2ccccc2n2c(=O)cc(C)c(C#N)c12 (centres undefined)	-3.1%	11.7µM*	u	-60.9*	-3.6%	3.7µM*
CCN1CCN(c2ccc(S(=O)(=O)N3CCCCC3)cc2NC(=O)/C=C/c2ccc(F)cc2)CC1	-26.3%	u	u	-9.1	-2.5%	10.4µM*
COc1cc(NC(=O)C2CCN(S(=O)(=O)c3ccc(N4CCCC4=O)cc3)CC2)cc(OC)c1	2.9%	9.28µM*	-8.9%	-28.1	-11.2%	-27.2%
CCCCOC(=O)Nc1nnc(-c2ccccc2OC)s1	-0.4%	u	4.0%	-82.9*	-0.4%	u
CCOc1ccc2[nH]c3c(NCCN(C)C)ncnc3c2c1	4.5%	2.08µM*	x	21.3	4.8%	2.33µM*
Cc1ccc2oc(-c3ccc(C)c(NC(=O)c4ccc(N5CCC(C)CC5)c([N+](=O)[O-])c4)c3)nc2c1	x	x	x	67.7	-9.0%	x
O=C(Nc1ccc(N2CCCCC2)cc1)c1ccc2c(c1)OCCO2	0.2%	106.8%	u	-91.1*	-14.5%	x
COC(=O)c1ccc(NC(=O)c2cccc(OC)c2)cc1	-27.3%	-3.1%	u	-32.6	0.8%	40.4%
Cc1onc(-c2c(Cl)cccc2Cl)c1C(=O)Nc1ccc2c(C(F)(F)F)cc(=O)oc2c1	-0.2%	2.33µM*	u	-12.3	15.9%	u
FC(F)(F)c1ccc(NC(=S)NCc2ccccc2)cc1	-3.9%	u	-5.4%	u	-14.6%	-94.0%
OCCCNc1nc(-c2ccccc2)c2cc(Br)ccc2n1	-2.5%	1.65µM*	-2.4%	-6.1	-24.6%	-9.0%
C#CCOCCOCCOCCNc1nc(N2CCN(C(=O)CCCCCCCCCCNC(=O)[C@@H](CCSC)n3cc(CCO)nn3)CC2)nc(N2CCN(C(=O)CCCCCCCCCCNC(=O)[C@H]([C@@H](C)CC)n3cc(CCCCN=C(N)N)nn3)CC2)n1	5.7%	0.415µM*	u	x	u	1.65µM*
CC(C)(C)NC(=S)N1CCC(C(=O)c2ccc(F)cc2)CC1	-0.1%	u	5.3%	23.0	u	u
Cn1cnc([N+](=O)[O-])c1Nc1ccc(O)cc1	12.9%	u	4.3%	-24.0	25.1µM*	-9.9%
N#CN1CCC(NS(=O)(=O)c2ccc(C(F)(F)F)cc2)C1 (centres undefined)	-4.8%	42.4%	x	8.3	-13.2%	u
CCCCOc1ccc(S(=O)(=O)N2CCN(C)CC2)cc1	x	x	-0.5%	61.2	x	x
COC(=O)C1=C(O)/C(=C\c2ccc(CNS(=O)(=O)c3ccccc3)o2)N=C1C	-0.5%	102.8%	2.0%	-21.3	39.8µM*	18.3%
COc1ccccc1CCNC(=O)CSc1nc(=O)[nH]c2c1CCC2	1.1%	4.2%	11.0%	-8.7	-3.4%	u
O=C(CN(c1ccc(Cl)c(Cl)c1)S(=O)(=O)c1ccccc1)N1CCc2ccccc2C1	-3.0%	105.2%	u	10.1	17.6%	u
CCc1ccc(C2CC(=O)N(c3cccc(C(F)(F)F)c3)C3=C2C(=O)OC3)cc1 (centres undefined)	x	x	x	18.2	1.0%	x
